Source: PubChem BioAssay AID1347428 (National Center for Advancing Translational Sciences (NCATS), 2020)
Screen size: about 91,000 compounds; about 290 (0.32%) were called active. Inconclusive results (about 7%) are left out. Only a selection was taken, and actives are over-represented in it overall. A number with no mark means an inactive call. Calls come from the whole dose curve; as a rule, active = well fitted inhibition curve with a large enough effect; inconclusive = small, poorly fitted or top-dose-only effect; inactive = no such curve, though single readings can be large or run the other way.

The compounds below were run against Single-stranded DNA cytosine deaminase (Homo sapiens) (UniProt Q9GZX7) (assay: Primary qHTS assay for inhibitors of Activation Induced Cytidine Deaminase (AID): AID signal). Conditions: AID deamination FRET fluorescence, UDG-coupled, 4 h; series mostly up to 115 µM; activity change, negative = inhibition: at the top concentration.
Single-stranded DNA cytosine deaminase (Homo sapiens), sequence (Q9GZX7 whole entry, looked up): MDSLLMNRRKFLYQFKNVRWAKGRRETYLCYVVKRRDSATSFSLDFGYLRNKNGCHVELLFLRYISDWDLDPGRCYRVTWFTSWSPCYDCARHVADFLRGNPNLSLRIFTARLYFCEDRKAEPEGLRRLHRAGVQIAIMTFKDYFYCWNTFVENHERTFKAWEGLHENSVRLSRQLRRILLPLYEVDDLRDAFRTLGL
Excerpt: Assay Provider (PI) Patricia Gearhart Ph.D.
National Institute on Aging
National Institute of Health (NIH), Bethesda, MD
Assay Provider (PI) Rahul Kohli Ph.D.
Perelman School of Medicine
University of Pennsylvania, Philadelphia, PA
Activation-Induced Deaminase (AID) is a cytosine deaminase which converts cytosine into uracil within stretches of ssDNA. The presence of uracil in DNA initiates a cascade of mutagenic DNA repair to introduce point mutations and DNA double strand breaks. Specific targeting of AID to the immunoglobulin heavy chain loci (Igh) promotes mutagenesis in the antibody variable region for somatic hypermutation (SHM) or switch regions leading to class switch recombination (CSR). However, AID also plays a role in accumulating unnecessary mutations across the genome. Mis-targeting of AID results in the initiation of tumor development and leads to greater drug resistance among cancer cells when continually expressed. To identify an AID inhibitor, a small molecule library will be screened in collaboration with NCATS core facility at NIH. To confirm biological function, inhibitors will be examined in an in vitro murine B-cell activation assay and subsequent secondary validation screens. Top molecules will be further screened to identify inhibitory efficacy against a wild type primary splenocytes assay. Using these approaches, we hope to identify a small molecule with great efficacy and low toxicity for use as a molecular probe to further characterize AID's intricacies, or even as a therapeutic.
A FRET based analysis of cytosine deamination, was developed to identify potential inhibitors of AID catalytic activity. This screen has two signal output, Read 1 evaluates the AID inhibition response. The second readout (Read 2) evaluates UDG response and is uses as a counterscreen to exclude false positive inhibitors. Inhibition in AID and inactivity in the UDG signal is the desired outcome for this assay.
SEQUENCE No. (e.g., 1, 2, 3, etc.); […] (e.g., Cells, Incubation, Reagent, etc.); VALUE; DESCRIPTION
1a; Reagent; 3 uL; [4/3x] 1 uM AID/2.67 U/mL UDG
1b; Reagent; 3 uL; 2 U/mL UDG
1c; Reagent; 3 uL; 1 uM AID
2a; Compound; 46 nL; Follow-up plates (0.64 uM - 10 mM)
2b; Control; 46 nL; ATA ([…] - 10 mM)
3; Time; 10 min; incubation at room temperature
5; Time; 4 hr; incubation at room temperature
6; Reagent; 4 uL; [2x] 250 mM NaOH
7; Time; 15 sec; centrifuge at 1000 rpm
8; Time; 30 min; incubation at room temperature
9a; Detection; fluorescence (Read 1: AID); EnVision (PerkinElmer) plate reader, 540 excitation and 590 emission filters
9b; Detection; fluorescence (Read 2: UDG); EnVision (PerkinElmer) plate reader, 560 excitation and 665 emission filters
NOTES (numbers refer to sequence above)
1a; Reagents were dispensed in a medium-binding black solid-bottom Greiner plates (789176F) using a BioRptr liquid dispenser. Dispense 3 uL of [4/3x] 1 uM AID (provided by Kohli lab) and [4/3x] 2 U/mL UDG (NEB M0280L) into columns 1, 2, 5 to 48.
1b; Dispense 3 uL of [4/3x] 2 U/mL UDG into column 3.
1c; Dispense 3 uL of [4/3x] 1 uM AID into column 4.
2a; Compound (7-points [uM] (0.64; 3.2; 16; 80; 400; 2,000; 10,000; 20,000) double pin-transferred (Dip Factor = 2) using the Kalypsys (Wako USA) pintool equipped with a 1536 pinhead for a final concentration range of 7.32 nM - 114 uM.
2b; 10 mM Aurintricarboxylic Acid (Sigma A1895) (ATA, 8-point, n = 2, 1:2.5 dilution in column 2) double pin-transferred (Dip Factor = 2) using the Kalypsys (Wako USA) pintool equipped with a 1536 pinhead for a [final] range of 186 nM - 114 uM.
3; Room temperature incubation.
4; Dispense 1 uL of substrate mixture from the Kohli lab [4x] […] DJC20 and [4x] 250 nM DJC23 into columns 1 to 48 .
5; Room temperature incubation.
6; Dispense 4 uL of substrate mixture [2x] 250 mM NaOH into columns 1 to 48.
7; Centrifugation step to remove bubbles.
8; Room temperature incubation
9a; Fluorescence signal (column label AID) was read using the EnVision plate reader. […]
% is set by controls: 0 for no effect and ±100 for the full control effect; potency is the fitted concentration of half-maximal effect.
Note: nearly all actives have a fitted effect of over 25% in size.

First: CSc1ccc(C)c(C(=O)NCC2CC2)c1
Second: CCC/C=N/NC(=O)c1ccc(C)cc1C
The “activity change, negative = inhibition” value of the first is higher: -3.38% for the first, -3.8% for the second.

First: O=C(O)Cn1cccc(C(F)(F)F)c1=O
Second: COc1ccc(C(=O)/C(C#N)=C\c2ccccc2C(F)(F)F)cc1
The “activity change, negative = inhibition” value of the first is higher: -5.47% for the first, -17.9% for the second.

First: COc1cc(C(=O)NC2CCOC2=O)cc(OC)c1OC (configuration not stated)
Second: COc1cc(C2SCCS2)ccc1OC(=O)c1ccc2c(c1)NC(=O)CS2
The “activity change, negative = inhibition” value of the first is higher: -0.451% for the first, -4.16% for the second.

Going from `O=C(O)CCCC(=O)N1CCN(c2ccc(Cl)c(Cl)c2)CC1` to `CCOC(=O)C1CCN(C(=O)COC(=O)c2cn(-c3ccccc3)nc2-c2ccc(Cl)cc2)CC1`, the “activity change, negative = inhibition” value rises from -1.12% to -1.08%.

First: Cc1cc(Br)cc(C)c1O
Second: CCn1c(C)cc(/C=C(\C#N)c2ccc(Br)cc2)c1C
The “activity change, negative = inhibition” value of the first is higher: 2.69% for the first, -17% for the second.

Going from `O=C(Nc1ccc(Br)cc1)C(c1ccccc1)C1CCCC1` (configuration not stated) to `CC(=O)N1CCC(C(=O)Nc2ccc(Br)cc2)CC1`, the “activity change, negative = inhibition” value falls from 1.06% to -1.32%.

Compared with `O=C(NCc1ccc(F)cc1)NC1CC1`, `CCc1ccc(CCC(=O)NC)cc1` is lower in “activity change, negative = inhibition” value: 10.1% for the first, -3.77% for the second.

Going from `O=C(/C=C/c1ccc(OCc2ccccc2)cc1)c1cccnc1` to `CC(C)c1ccc(Cn2c(COc3ccccc3)nc3ccccc32)cc1`, the “activity change, negative = inhibition” value falls from -9.09% to -27.4%.

First: CN(CCOc1ccc(Br)cc1)C(=O)CSc1nnnn1C
Second: COCCn1cnnc1SC(C)C(=O)c1ccc(F)cc1 (configuration not stated)
The “activity change, negative = inhibition” value of the first is lower: -1.3% for the first, 3.25% for the second.

Going from `Cc1c(C)n(Cc2ccc(Cl)cc2)c2ccc(C(=O)N3CCN(c4ccccc4F)CC3)cc12` to `CCOc1ccccc1C(=O)NCc1ccc2c(c1)CCN2C(=O)c1ccc(F)cc1`, the “activity change, negative = inhibition” value rises from -18.3% to -1.92%.

Going from `CC1CCc2cc(F)ccc2N1C(=O)C1(C)CC1(Br)Br` (configuration not stated) to `Cc1cccc(C(=O)OC2CCCN(C)C2)c1` (configuration not stated), the “activity change, negative = inhibition” value rises from -6.2% to 1.04%.

Compared with `CC(C)CNC(=O)NC1=C(C#N)C(C)(C)Cc2ccccc21`, `Cc1cc(C)c(NC(=O)C(C)Oc2ccc(C#N)cc2)c(C)c1` (configuration not stated) is lower in “activity change, negative = inhibition” value: -1.37% for the first, -8.62% for the second.

Going from `CNc1snc(C)c1C(=O)N(C)CCOc1ccccc1C` to `Cc1noc(C)c1COc1cccc(C(=O)Nc2ccc(S(=O)(=O)NCc3ccco3)cc2)c1`, the “activity change, negative = inhibition” value falls from 4.47% to -5.53%.

First: CCOc1ccc(C(=O)Nc2cc(C(F)(F)F)ccc2Cl)cc1Cl
Second: O=C(NCCc1ccc(C(F)(F)F)cc1)c1ccccn1
The “activity change, negative = inhibition” value of the first is higher: 3.9% for the first, -1.76% for the second.

Compared with `COc1ccc(OC)c(-n2cnc3c2NC(=O)CC3c2ccsc2)c1` (configuration not stated), `Cc1ccccc1NC(=O)CSC1=C(C#N)C(c2ccccc2F)CC(=O)N1` (configuration not stated) is lower in “activity change, negative = inhibition” value: 24.8% for the first, -9.28% for the second.

Compared with `COc1ccc(C2Nc3ccccc3C(=O)N2c2ccc(C)cc2)cc1CN1CCOCC1` (configuration not stated), `CCOc1ccc(NC(=O)Cn2cc(C(=O)c3ccc(C)cc3)c(=O)c3cc4c(cc32)OCCO4)cc1` is higher in “activity change, negative = inhibition” value: 0.31% for the first, 2.34% for the second.

First: Cc1cc(Nc2ccccc2)n2nc(Cc3ccc(Cl)cc3)nc2n1
Second: Cn1c(=O)n(Cc2ccccc2)c(=O)c2c1nc(NCc1ccccc1)n2Cc1ccccc1
The “activity change, negative = inhibition” value of the first is lower: -19.8% for the first, -8.97% for the second.

Going from `CN(C)S(=O)(=O)c1ccc(NC(=O)COc2ccc3cc(Br)ccc3c2)cc1` to `COc1ccc(NC(=O)Cn2cc(C(=O)c3ccncc3)c(=O)c3cc(C)ccc32)cc1Cl`, the “activity change, negative = inhibition” value rises from 0.34% to 20.6%.

Compared with `O=C(c1cc2ccccc2o1)c1ccc(F)cc1F`, `N#CCCc1c(O)ccc2ccccc12` is lower in “activity change, negative = inhibition” value: -2.04% for the first, -3.83% for the second.

Compared with `COC(=O)c1ccc(C(=O)OC(C)C(=O)C23CC4CC(CC(C4)C2)C3)cc1` (configuration not stated), `CC(=O)c1ccc(NC(=O)NCCCN(C)CC(F)(F)F)cc1` is higher in “activity change, negative = inhibition” value: -5.4% for the first, 7.31% for the second.

Going from `CCCCn1c(N2CCN(CCc3ccccc3)CC2)nc2c1c(=O)[nH]c(=O)n2C` to `O=C(CSc1nc2c(c(=O)n1CCc1ccccc1)SCC2)Nc1cccc2ccccc12`, the “activity change, negative = inhibition” value falls from -4.37% to -4.61%.

First: CCCCCCCCS(=O)(=O)CCCCCCC(=O)O
Second: CCCCn1nc(C(=O)Nc2cccc(C(=O)NC3CC3)c2)c2ccccc2c1=O
The “activity change, negative = inhibition” value of the first is lower: -5.95% for the first, 0.862% for the second.

Compared with `CCN(CC)C(=S)SC(C(N)=O)c1ccccc1` (configuration not stated), `Cc1cccc(NC(=O)C(C#N)C(=O)CC(C)(C)C)c1` (configuration not stated) is lower in “activity change, negative = inhibition” value: -2.39% for the first, -20.9% for the second.

First: CCCc1cc(=O)oc2cc(OS(=O)(=O)c3cccc(C#N)c3)ccc12
Second: COc1ccc(CCC(=O)NCc2ccc3c(c2)CCN3C(=O)c2ccc(F)cc2)cc1
The “activity change, negative = inhibition” value of the first is higher: -6.87% for the first, -16.6% for the second.

For `O=C(Nc1ccc(C(F)(F)C(F)(F)C(F)(F)F)oc1=O)c1ccccc1`, the “activity change, negative = inhibition” value was -2.06%.

With `CC(C)c1ccc2c(c1)c(SC(C)(C)C)c(CC(C)(C)C(=O)O)n2Cc1ccc(Cl)cc1` the Potency was 79.4 µM (active).
`O=C(COc1ccccc1)NCc1ccc2c(c1)CCN2C(=O)c1ccc(F)cc1` was tested, and the Potency was 22.4 µM (active).
In the case of `COc1ccc(Cn2cc(C(=O)c3ccc(C)cc3)c(=O)c3cc(OC)c(OC)cc32)cc1`, the Potency is reported as 44.7 µM (active).
